Measurements taken from article PMC7862700, “An all-to-all approach to the identification of sequence-specific readers for epigenetic DNA modifications on cytosine”.

Tests used:
Assay in all cases: DAPPL (digital affinity profiling via proximity ligation, sequencing); 10 mM Tris-HCl pH 7.5, 50 mM NaCl, 1 mM DTT, 4% glycerol, room temperature, 30 min; GST-TFs on glutathione beads, 16-mer random dsDNA library, 0.1% formaldehyde crosslink after washing; high values mean tight binding
FLI1 = target: T1, FLI1 (Homo sapiens, UniProt Q01543 1-452); conditions: protein: recombinant; tags: N-terminal GST; dsDNA, one strand shown
T1 sequence: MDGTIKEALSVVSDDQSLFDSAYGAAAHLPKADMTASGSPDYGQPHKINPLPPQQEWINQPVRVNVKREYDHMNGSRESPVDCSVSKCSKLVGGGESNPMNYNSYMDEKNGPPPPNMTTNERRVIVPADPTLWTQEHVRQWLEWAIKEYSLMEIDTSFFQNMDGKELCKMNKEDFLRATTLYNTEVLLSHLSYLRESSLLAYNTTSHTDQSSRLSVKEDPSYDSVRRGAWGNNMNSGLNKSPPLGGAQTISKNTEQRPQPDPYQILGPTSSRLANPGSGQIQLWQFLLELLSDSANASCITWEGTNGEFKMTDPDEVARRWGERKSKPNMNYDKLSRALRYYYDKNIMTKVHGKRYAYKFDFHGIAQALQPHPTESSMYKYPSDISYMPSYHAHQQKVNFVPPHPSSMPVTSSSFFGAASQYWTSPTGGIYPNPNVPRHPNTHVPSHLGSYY
Outline: (§1)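 After expression in yeast as GST fusions, human transcription factors were bound to glutathione beads, DNA-barcoded and mixed with a tag-only sample. The pools were incubated with 200 nmole of a 16-mer random double-stranded DNA library in Tris/NaCl/DTT/glycerol buffer (30 min, room temperature), washed and crosslinked with 0.1% formaldehyde. Proximity ligation with BsaI/T4 ligase ran for 1 h at 37 °C, before PCR amplification and sequencing on an Illumina NextSeq500. Binding signal is a hexamer's read frequency for a factor divided by its frequency for the tag-only sample.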

ELK1 = target: T2, ELK1 (Homo sapiens, UniProt P19419 1-428); conditions: protein: recombinant; tags: N-terminal GST; dsDNA, one strand shown
T2 sequence: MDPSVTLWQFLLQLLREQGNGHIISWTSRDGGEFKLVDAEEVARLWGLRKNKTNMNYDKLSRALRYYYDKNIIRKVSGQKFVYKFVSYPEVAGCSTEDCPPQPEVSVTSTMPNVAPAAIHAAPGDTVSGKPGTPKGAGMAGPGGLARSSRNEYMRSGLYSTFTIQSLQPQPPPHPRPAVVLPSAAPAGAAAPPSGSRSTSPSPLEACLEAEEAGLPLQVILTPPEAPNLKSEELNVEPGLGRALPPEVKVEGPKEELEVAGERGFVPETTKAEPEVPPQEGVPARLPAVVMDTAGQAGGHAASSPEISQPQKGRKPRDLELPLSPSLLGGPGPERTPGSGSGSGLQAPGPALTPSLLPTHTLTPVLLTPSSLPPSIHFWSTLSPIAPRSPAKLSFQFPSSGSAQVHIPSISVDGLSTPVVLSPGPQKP
Outline: as §1

GABPA = target: T3, GABPA (Homo sapiens, UniProt Q06546 1-454); conditions: protein: recombinant; tags: N-terminal GST; dsDNA, one strand shown
T3 sequence: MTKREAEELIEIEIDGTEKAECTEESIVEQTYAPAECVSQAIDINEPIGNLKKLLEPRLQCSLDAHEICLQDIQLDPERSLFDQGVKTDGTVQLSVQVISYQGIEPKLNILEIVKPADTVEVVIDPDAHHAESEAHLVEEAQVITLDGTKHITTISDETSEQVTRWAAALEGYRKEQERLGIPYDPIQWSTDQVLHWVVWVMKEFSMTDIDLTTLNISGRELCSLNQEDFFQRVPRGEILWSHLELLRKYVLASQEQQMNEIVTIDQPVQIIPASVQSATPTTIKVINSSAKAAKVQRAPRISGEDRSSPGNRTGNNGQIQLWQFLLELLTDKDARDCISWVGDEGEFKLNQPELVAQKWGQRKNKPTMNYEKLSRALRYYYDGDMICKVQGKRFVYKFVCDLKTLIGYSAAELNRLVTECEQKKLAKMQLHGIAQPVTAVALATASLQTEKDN
Outline: as §1

ERG = target: T4, ERG (Homo sapiens, UniProt P11308 1-479); conditions: protein: recombinant; tags: N-terminal GST; dsDNA, one strand shown
T4 sequence: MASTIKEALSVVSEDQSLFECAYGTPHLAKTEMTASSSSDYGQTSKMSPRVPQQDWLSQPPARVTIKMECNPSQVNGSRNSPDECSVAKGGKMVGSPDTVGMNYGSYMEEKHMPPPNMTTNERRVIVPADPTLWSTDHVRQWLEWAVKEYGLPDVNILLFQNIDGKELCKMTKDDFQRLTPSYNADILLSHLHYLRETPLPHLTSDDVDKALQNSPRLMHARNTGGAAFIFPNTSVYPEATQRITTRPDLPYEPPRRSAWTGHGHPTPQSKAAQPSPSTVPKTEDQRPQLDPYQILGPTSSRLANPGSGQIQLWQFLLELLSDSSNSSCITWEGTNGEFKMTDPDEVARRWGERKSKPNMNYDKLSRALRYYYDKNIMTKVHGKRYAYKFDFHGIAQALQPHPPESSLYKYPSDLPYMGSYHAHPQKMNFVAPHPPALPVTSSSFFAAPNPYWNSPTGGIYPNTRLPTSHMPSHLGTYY
Outline: as §1

ELF1 = ELF1 (Homo sapiens, UniProt P32519 1-619); conditions: protein: recombinant; tags: N-terminal GST; dsDNA, one strand shown
Outline: as §1

EHF = target: T5, EHF (Homo sapiens, UniProt Q9NZC4 1-300); conditions: protein: recombinant; tags: N-terminal GST; dsDNA, one strand shown
T5 sequence: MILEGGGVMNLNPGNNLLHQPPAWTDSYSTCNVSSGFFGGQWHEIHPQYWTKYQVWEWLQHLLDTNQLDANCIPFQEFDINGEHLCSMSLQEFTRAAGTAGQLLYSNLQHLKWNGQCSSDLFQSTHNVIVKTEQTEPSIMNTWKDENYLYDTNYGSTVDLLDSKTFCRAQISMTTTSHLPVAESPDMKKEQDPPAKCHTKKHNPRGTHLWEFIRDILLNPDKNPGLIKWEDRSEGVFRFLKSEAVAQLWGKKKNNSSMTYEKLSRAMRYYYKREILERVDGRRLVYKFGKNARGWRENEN
Outline: as §1

SPI1 = SPI1 (Homo sapiens, UniProt P17947 1-270); conditions: protein: recombinant; tags: N-terminal GST; dsDNA, one strand shown
Outline: as §1

ELK3 = target: T6, ELK3 (Homo sapiens, UniProt P41970 1-407); conditions: protein: recombinant; tags: N-terminal GST; dsDNA, one strand shown
T6 sequence: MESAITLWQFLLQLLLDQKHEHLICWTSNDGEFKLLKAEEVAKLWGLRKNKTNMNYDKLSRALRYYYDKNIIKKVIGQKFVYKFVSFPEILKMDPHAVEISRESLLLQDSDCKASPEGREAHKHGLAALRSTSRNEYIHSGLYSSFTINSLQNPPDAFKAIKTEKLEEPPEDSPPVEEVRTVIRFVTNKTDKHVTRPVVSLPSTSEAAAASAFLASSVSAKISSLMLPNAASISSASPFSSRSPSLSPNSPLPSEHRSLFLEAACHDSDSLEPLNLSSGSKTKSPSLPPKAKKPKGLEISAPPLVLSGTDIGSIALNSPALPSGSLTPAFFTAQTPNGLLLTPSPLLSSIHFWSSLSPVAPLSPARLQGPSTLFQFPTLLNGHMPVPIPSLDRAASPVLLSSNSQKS
Outline: as §1

FEV = target: T7, FEV (Homo sapiens, UniProt Q99581 1-238); conditions: protein: recombinant; tags: N-terminal GST; dsDNA, one strand shown
T7 sequence: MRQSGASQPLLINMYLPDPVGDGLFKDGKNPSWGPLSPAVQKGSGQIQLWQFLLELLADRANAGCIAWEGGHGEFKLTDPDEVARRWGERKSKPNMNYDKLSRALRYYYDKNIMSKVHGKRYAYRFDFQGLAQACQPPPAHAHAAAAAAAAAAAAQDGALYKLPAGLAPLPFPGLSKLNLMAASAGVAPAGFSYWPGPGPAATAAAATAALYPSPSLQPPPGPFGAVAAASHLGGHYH
Outline: as §1

ETV5 = ETV5 (Homo sapiens, UniProt P41161 1-510); conditions: protein: recombinant; tags: N-terminal GST; dsDNA, one strand shown
Outline: as §1

HSF1 = HSF1 (Homo sapiens, UniProt Q00613 1-529); conditions: protein: recombinant; tags: N-terminal GST; chain copies: 3; dsDNA, one strand shown
Outline: as §1

SPIC = target: T8, SPIC (Homo sapiens, UniProt Q8N5J4 1-248); conditions: protein: recombinant; tags: N-terminal GST; dsDNA, one strand shown
T8 sequence: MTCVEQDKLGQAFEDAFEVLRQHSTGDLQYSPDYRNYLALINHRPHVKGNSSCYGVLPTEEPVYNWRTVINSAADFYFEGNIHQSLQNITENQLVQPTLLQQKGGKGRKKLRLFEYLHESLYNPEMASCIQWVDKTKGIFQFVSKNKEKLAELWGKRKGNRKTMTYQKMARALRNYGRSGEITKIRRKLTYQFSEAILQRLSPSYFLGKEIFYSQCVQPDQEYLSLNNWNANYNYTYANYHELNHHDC
Outline: as §1

ELF4 = ELF4 (Homo sapiens, UniProt Q99607 1-663); conditions: protein: recombinant; tags: N-terminal GST; dsDNA, one strand shown
Outline: as §1

ELK4 = target: T9, ELK4 (Homo sapiens, UniProt P28324-2 1-405); conditions: protein: recombinant; tags: N-terminal GST; dsDNA, one strand shown
T9 sequence: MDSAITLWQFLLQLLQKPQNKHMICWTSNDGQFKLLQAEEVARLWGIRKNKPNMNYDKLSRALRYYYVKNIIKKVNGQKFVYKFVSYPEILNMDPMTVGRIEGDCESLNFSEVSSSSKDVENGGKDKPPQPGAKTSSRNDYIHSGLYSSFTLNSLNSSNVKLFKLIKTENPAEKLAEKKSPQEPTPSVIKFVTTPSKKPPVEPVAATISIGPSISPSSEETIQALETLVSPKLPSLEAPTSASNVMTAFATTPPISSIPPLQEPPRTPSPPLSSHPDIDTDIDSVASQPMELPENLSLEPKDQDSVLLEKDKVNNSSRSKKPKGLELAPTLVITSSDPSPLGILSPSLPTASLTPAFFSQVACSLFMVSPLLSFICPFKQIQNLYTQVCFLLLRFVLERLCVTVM
Outline: as §1

ETV2 = target: T10, ETV2 (Homo sapiens, UniProt O00321 1-342); conditions: protein: recombinant; tags: N-terminal GST; dsDNA, one strand shown
T10 sequence: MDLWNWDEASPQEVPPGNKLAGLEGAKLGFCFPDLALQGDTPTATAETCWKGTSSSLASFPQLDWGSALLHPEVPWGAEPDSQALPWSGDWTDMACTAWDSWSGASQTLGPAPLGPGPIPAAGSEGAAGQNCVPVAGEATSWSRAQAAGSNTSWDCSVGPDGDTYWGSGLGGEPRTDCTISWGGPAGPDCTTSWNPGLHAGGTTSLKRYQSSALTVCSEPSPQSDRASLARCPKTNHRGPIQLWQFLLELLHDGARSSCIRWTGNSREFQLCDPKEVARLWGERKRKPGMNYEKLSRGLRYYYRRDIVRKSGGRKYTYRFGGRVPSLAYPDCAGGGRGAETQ
Outline: as §1

ELF3 = target: T11, ELF3 (Homo sapiens, UniProt P78545 1-371); conditions: protein: recombinant; tags: N-terminal GST; dsDNA, one strand shown
T11 sequence: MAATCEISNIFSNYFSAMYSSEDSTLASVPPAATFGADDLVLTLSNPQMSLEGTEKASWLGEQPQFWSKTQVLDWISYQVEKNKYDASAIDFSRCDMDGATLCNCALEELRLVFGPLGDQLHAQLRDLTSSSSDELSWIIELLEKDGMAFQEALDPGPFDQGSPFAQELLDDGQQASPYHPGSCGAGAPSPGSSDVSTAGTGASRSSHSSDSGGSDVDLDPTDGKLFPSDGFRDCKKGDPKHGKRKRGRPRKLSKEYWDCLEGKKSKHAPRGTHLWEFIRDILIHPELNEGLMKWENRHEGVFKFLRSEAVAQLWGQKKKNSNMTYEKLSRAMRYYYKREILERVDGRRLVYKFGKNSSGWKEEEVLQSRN
Outline: as §1

ETV1 = ETV1 (Homo sapiens, UniProt P50549 1-477); conditions: protein: recombinant; tags: N-terminal GST; dsDNA, one strand shown
Outline: as §1

Sequence of ETV1 (P50549 whole entry): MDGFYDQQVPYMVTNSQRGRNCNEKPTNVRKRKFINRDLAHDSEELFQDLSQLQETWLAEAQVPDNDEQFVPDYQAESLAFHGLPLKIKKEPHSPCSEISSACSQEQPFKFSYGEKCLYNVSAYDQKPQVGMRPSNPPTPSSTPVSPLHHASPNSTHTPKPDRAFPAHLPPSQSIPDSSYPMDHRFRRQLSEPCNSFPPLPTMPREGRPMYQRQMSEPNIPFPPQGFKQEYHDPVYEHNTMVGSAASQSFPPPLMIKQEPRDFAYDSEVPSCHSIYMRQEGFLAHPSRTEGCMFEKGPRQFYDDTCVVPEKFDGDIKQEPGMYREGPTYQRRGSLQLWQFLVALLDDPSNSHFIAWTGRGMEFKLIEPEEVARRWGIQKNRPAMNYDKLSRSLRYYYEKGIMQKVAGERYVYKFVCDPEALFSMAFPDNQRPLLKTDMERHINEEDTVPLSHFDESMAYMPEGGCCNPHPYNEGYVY
Sequence of ELF4 (Q99607 whole entry): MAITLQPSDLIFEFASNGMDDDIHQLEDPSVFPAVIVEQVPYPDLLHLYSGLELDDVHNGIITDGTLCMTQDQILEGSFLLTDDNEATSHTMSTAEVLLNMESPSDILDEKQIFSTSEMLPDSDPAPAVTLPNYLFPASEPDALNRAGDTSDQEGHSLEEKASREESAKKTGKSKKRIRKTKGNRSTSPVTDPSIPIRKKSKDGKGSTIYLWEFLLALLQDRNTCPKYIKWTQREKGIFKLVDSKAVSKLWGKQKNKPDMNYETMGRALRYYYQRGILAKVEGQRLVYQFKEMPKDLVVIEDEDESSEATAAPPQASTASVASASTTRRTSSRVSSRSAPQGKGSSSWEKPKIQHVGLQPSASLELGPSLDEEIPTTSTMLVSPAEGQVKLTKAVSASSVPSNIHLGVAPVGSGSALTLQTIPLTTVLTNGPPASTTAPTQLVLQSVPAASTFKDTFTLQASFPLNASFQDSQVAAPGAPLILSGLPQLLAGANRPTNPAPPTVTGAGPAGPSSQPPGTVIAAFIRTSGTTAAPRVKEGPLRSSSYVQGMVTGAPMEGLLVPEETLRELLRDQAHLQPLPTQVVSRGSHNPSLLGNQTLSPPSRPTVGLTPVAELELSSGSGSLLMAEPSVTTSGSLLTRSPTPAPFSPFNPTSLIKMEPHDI
Sequence of ETV5 (P41161 whole entry): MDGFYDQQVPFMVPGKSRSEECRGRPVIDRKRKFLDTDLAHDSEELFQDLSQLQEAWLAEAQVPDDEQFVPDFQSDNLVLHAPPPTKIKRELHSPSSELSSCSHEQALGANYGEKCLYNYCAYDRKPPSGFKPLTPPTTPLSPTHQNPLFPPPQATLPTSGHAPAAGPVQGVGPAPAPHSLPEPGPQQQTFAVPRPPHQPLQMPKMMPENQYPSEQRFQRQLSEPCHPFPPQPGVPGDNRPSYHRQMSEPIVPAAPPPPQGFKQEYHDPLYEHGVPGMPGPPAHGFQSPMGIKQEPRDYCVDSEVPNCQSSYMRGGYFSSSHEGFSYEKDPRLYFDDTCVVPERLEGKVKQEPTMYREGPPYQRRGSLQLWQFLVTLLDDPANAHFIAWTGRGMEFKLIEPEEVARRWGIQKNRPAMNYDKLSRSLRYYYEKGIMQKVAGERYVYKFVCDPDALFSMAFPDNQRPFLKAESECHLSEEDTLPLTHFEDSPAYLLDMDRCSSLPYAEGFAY
Sequence of ELF1 (P32519 whole entry): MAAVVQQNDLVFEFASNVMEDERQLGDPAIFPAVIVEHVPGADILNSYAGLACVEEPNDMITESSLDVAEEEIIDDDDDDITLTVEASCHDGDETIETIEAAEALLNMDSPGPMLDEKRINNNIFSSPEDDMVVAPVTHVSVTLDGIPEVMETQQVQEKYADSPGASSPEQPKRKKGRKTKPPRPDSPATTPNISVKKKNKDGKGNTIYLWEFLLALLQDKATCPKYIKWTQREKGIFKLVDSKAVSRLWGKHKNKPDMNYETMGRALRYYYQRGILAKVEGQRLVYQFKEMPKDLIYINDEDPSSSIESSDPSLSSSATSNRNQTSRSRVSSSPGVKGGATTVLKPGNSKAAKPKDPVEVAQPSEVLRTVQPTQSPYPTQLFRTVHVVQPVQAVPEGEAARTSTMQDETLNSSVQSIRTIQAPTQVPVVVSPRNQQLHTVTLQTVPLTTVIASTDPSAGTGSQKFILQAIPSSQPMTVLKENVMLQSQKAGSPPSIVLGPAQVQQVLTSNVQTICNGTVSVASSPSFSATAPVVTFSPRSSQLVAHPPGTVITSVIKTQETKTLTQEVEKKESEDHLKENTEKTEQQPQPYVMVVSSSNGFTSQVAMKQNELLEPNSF
Sequence of HSF1 (Q00613 whole entry): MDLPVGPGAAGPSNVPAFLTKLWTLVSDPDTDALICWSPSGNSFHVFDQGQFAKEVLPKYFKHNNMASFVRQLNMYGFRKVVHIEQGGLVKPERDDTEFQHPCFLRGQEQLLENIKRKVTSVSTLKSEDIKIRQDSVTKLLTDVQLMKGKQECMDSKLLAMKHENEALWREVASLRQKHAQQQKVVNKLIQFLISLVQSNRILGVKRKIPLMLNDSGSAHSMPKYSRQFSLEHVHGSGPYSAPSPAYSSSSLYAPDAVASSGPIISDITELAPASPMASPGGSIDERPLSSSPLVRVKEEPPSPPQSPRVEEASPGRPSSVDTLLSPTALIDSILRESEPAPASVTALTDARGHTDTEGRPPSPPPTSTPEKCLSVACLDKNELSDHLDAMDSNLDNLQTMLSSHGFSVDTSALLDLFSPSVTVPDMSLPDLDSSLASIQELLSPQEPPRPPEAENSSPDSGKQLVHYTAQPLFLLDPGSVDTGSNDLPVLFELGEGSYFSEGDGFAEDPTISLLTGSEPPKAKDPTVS

Question: Which results are given for CATGAA?
Answer: binding signal (FLI1): 1.08 fold enrichment (6-mer frequency, TF over GST control); binding signal (ELK1): 1.16 fold enrichment (6-mer frequency, TF over GST control); binding signal (GABPA): 1.03 fold enrichment (6-mer frequency, TF over GST control); binding signal (ERG): 1.07 fold enrichment (6-mer frequency, TF over GST control); binding signal (ELF1): 1.06 fold enrichment (6-mer frequency, TF over GST control); binding signal (EHF): 1.15 fold enrichment (6-mer frequency, TF over GST control); binding signal (SPI1): 1.04 fold enrichment (6-mer frequency, TF over GST control); binding signal (ELK3): 1.11 fold enrichment (6-mer frequency, TF over GST control); binding signal (FEV): 1.03 fold enrichment (6-mer frequency, TF over GST control); binding signal (ETV5): 1.07 fold enrichment (6-mer frequency, TF over GST control); binding signal (HSF1): 1.05 fold enrichment (6-mer frequency, TF over GST control); binding signal (SPIC): 1.16 fold enrichment (6-mer frequency, TF over GST control); binding signal (ELF4): 1.1 fold enrichment (6-mer frequency, TF over GST control); binding signal (ELK4): 1.11 fold enrichment (6-mer frequency, TF over GST control); binding signal (ETV2): 1.06 fold enrichment (6-mer frequency, TF over GST control); binding signal (ELF3): 1.15 fold enrichment (6-mer frequency, TF over GST control); binding signal (ETV1): 1.08 fold enrichment (6-mer frequency, TF over GST control)
